DT40 TDP1 no CPT – qHTS for Inhibitors of human tyrosyl-DNA phosphodiesterase 1 (TDP1): qHTS in cells in absence of CPT; AID 686978, 2013; DT40 Tdp1-/- hTDP1 cells, no CPT, ATP luminescence, 48 h; actives 15% (n = 420,000); Potency, µM (highest dose often 46.2 µM), most hits filed as inhibitors; further: nearly all actives have a fitted effect of over 55% in size
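DT40 Tdp1-/-;hTDP1 cells, no CPT (DMSO vehicle only), 400 cells/well; compounds pin-transferred; ≥48 hr, 37 °C; CellTiter-Glo 30 min RT dark, luminescence read.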
DT40 TDP1 CPT – qHTS for Inhibitors of human tyrosyl-DNA phosphodiesterase 1 (TDP1): qHTS in cells in presence of CPT; Potency, µM (series often up to 46.2 µM), usual class: inhibitors; AID 686979, 2013; actives 12% (n = 420,000); chicken DT40 Tdp1-/-;hTDP1 cells + 20 nM CPT, ATP luminescence, 48 h; further: nearly all actives have a fitted effect of over 55% in size
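Cell growth measured by CellTiter-Glo luminescence after a minimum 48 h, 37 C compound exposure with 20 nM CPT in Tdp1-knockout DT40 cells stably expressing hTDP1, seeded 400/well; qHTS titration format.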
MCF10A rerep – A quantitative high throughput screen for small molecules that induce DNA re-replication in MCF 10a normal breast cells; AID 624296, 2012; MCF 10A DNA re-replication, Hoechst nuclear intensity, 48 h; actives 2.9% (n = 350,000); Potency, µM (doses to about 46.1 µM), hits mostly activators; further: nearly all actives have a fitted effect of over 50% in size
SW480 rerep – A quantitative high throughput screen for small molecules that induce DNA re-replication in SW480 colon adenocarcinoma cells. Potency, µM (top dose mostly 46.1 µM), most hits filed as activators. actives 1.8% (n = 340,000). AID 624297, 2012. SW480 DNA re-replication, Hoechst DNA content imaging, 48 h; further: nearly all actives have a fitted effect of over 55% in size
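Compounds, transferred as 23 nL by pin tool, were incubated with cells for 48 hr; DNA content per nucleus was then quantified by Hoechst staining and fluorescence plate imaging.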
Chronic BCR inh – qHTS Assay to Find Inhibitors of Chronic Active B-Cell Receptor Signaling; ABC-DLBCL IkBa-CBG/CBR reporter, luminescence ratio, 4 h; Potency, µM (series often up to 46.1 µM), hits mostly inhibitors; actives 0.05% (n = 340,000); AID 493014, 2011; active means well fitted inhibition curve with a large enough effect in the signal ratio, with a control signal flat, not every such curve was filed as active; inconclusive means small, poorly fitted or top-dose-only effect, or effect the other way, or a change in a side signal; the % refers to the signal ratio
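Compounds up to 46 uM were incubated four hours with TMD8 cells whose green CBG68 luciferase is fused to IkappaBalpha; red CBR luminescence normalised the signal, and concentration-effect curves were fitted to fusion, red and ratio data.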
IL1B secr inh – qHTS for Inhibitors of Inflammasome Signaling: IL-1-beta AlphaLISA Primary Screen; THP-1 LPS/ATP IL-1B secretion, AlphaLISA, 16 h; hits give low values; activity change, % at 57.5 µM; actives 4.7% (n = 360,000); AID 743279, 2014; in the data active means activity change below about -50%; inconclusive means mostly about -30% to -49%
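Secreted IL-1B measured by AlphaLISA bead assay after 16 h compound exposure of THP-1 cells; compounds (final up to 57.5 uM) added 1 h before LPS (250 ng/mL) and ATP (1.25 mM) stimulation; lower signal means less secretion.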
Numbers stand for hits; - = inactive; ? = inconclusive; . = not tested or not shown; ! = not confirmed by another sample; [ ] = remark or other dose. The list is not random: actives were taken first. Their share in the collection is about 19%. Unless noted, the call rests on the fitted dose curve; in most records, active means well fitted curve in the direction sought with a large enough effect; inconclusive means small, poorly fitted or top-dose-only effect, or another doubt; inactive means no such curve, though single readings can be large; an effect the other way counts as inactive or inconclusive.

SMILES	DT40 TDP1 no CPT	DT40 TDP1 CPT	MCF10A rerep	SW480 rerep	Chronic BCR inh	IL1B secr inh
CN1CCN(c2ccc(CNC(=O)C3Cc4c(-c5ccc(Cl)cc5)ccnc4O3)cc2)CC1 (configuration not stated)	16µM	?	.	.	.	?
Cc1ccc(NC(=O)CSc2nnc(NC3CC3)s2)cc1S(=O)(=O)N1CCOCC1	-	-	.	.	.	-
O=C(CSc1nc(Cc2ccccc2)nc2ccccc12)c1ccc2c(c1)OCCO2	23µM	16µM	?	-	?	-
Nc1n[nH]c(N)c1N=Nc1ccccc1	-	-	-	16µM	-	-66
O=c1cc(-c2ccccc2)oc2cc(O)c(O)c(O)c12	30µM	17µM!	-	?	-	-
COc1cc(NC(=O)c2oc3ccccc3c2C)ccc1NC(=O)c1ccco1	18.4µM	?	18.4µM	-	?	-
COc1ccc(CCN2Cc3c(N)cccc3C2=O)cc1OC	-	-	-	-	-	-
Cc1ccc(NC(=O)C(=O)NCCc2c[nH]c3ccccc23)cc1C	-	-	?	-	-	-
O=C(NCc1ccc(F)cc1)N1[C@H]2CC[C@@H]1C=C(c1ccc(F)cc1OCc1ccccc1)C2	7.31µM	?	.	.	.	-
CCCCN1C(=O)C(=O)N(CC(=O)Nc2sc(CC)cc2C(=O)OCC)C1=O	-	-	-	?	-	-
CCOC(=O)C1=CC[C@@H](c2ccccc2)N(S(=O)(=O)c2ccc(C)cc2)[C@H]1C=C(C)C	12µM	16µM	.	.	.	-
CCC(Cc1ccccc1)NC(=O)c1cccc(Nc2nc3ccccc3nc2-n2nc(C)cc2C)c1 (configuration not stated)	-	-	.	.	.	.
CC(=O)Nc1ccc(-n2nnnc2SCC(=O)Nc2cccc(NC(=O)c3ccco3)c2)cc1	-	-	-	-	?	-
CCN(Cc1cccc(OC)c1)CC1CCCN(CCc2cccc(OC)c2)C1 (configuration not stated)	?	15µM	?	?	-	-
Cc1ccc(NC(=O)CSC2=Nc3ccccc3C3=NC(Cc4ccccc4)C(=O)N23)cc1C (configuration not stated)	13µM	9.2µM	.	.	.	.
CCc1nnc(N/N=C/c2ccccc2F)n1N	-	-	25.9µM	?	?	-
O=C(NCc1ccccn1)C1CCN(C2CCN(Cc3cccc(F)c3)CC2)CC1	-	-	.	.	.	-
COc1ccccc1C(=O)COC(=O)C1(C)CC1(Cl)Cl (configuration not stated)	-	-	-	-	?	-
O=S(=O)(N(Cc1ccccc1)[C@@H](CO)Cc1ccccc1)N(Cc1ccccc1)[C@@H](CO)Cc1ccccc1	5.6µM	?	?	-	-	-
CCn1cc(/C=C(\NC(=O)c2ccc(C)cc2)C(=O)NCCCN2CCOCC2)c2ccccc21	-	-	-	-	-	-
Cc1ncc([N+](=O)[O-])n1S(=O)(=O)c1cc(Br)ccc1Br	-	-	-	-	-	-
COc1cccc(NC(=O)Cn2cc(S(=O)(=O)N3CCCC3)c(S(=O)(=O)N3CCCC3)c2)c1	-	-	.	.	.	.
Cc1ccccc1OCC(=O)NCC(=O)OC(c1ccccc1)c1ccccc1	-	-	.	.	.	.
CC1CCCC(C)N1C(=O)COC(=O)CNS(=O)(=O)c1ccc2ccccc2c1 (configuration not stated)	-	-	.	.	.	-
O=C(c1ccc(C23CC4CC(CC(C4)C2)C3)o1)N1CCOCC1	23µM	?	-	-	-	-
SMILES	DT40 TDP1 no CPT	DT40 TDP1 CPT	MCF10A rerep	SW480 rerep	Chronic BCR inh	IL1B secr inh
O=C(NC(c1ccccc1)c1cc(Cl)c2cccnc2c1O)c1cccnc1 (configuration not stated)	.	.	.	.	-	.
O=C(/C=C/c1c[nH]c2ccccc12)c1cccc2ccccc12	12µM	16µM	21µM	16µM	?	-108
CC1CN(C(=O)N2c3ccccc3Sc3ccccc32)CC(C)O1 (configuration not stated)	11.6µM	11.6µM	?	-	-	-
COc1ccc(O)c(CN2CC3CCC(CC3)C2)c1	?	23µM	-	-	.	-
COc1cccc(CNC(=O)COc2cc3c(c4oc(=O)cc(C)c24)CCC(C)(C)O3)c1	16µM	21µM	-	-	-	-
CC(NC(=O)CN(C)CC(=O)Nc1ccc(Cl)c(C(F)(F)F)c1)c1ccccc1 (configuration not stated)	23.1µM	20.6µM	?	-	-	-
CCCCNC(=O)/C(C#N)=c1\s/c(=C\c2ccccc2OC(F)F)c(=O)n1CCCOC	-	-	-	-	-	-
CC(C)NC(=O)c1ccc(-c2ccc(F)c(F)c2)c2ccoc12	23µM	26µM	.	.	.	-
CC(C)N(C(=S)NCc1ccccc1)C(C)C	?	-	-	-	?	-
COCOCCn1cc(CN2CCS(=O)(=O)N(Cc3ccc(-c4ccc(Cl)nc4)cc3)C(C(C)C)C2=O)nn1 (configuration not stated)	-	7.3µM	.	.	.	-
COC/C=C/C1=CC2=CC(=O)C(C)(OC(=O)c3cnc4ccccc4n3)C(=O)C2=CN1CCOC (configuration not stated)	?	?	-	-	.	-
CCN1CCN(CCCNC(=O)c2cc3cc4ccc(OC)cc4nc3o2)CC1	?	-	?	?	-	-85
COc1ccccc1N(CC(O)CN1CCOCC1)S(=O)(=O)c1ccccc1 (configuration not stated)	-	-	?	-	-	-
CCc1ccc(CNC(=O)c2ccc(-c3nc(CS(=O)(=O)c4ccccc4)c(C)o3)cc2)cc1	?	15µM	.	.	.	.
Cc1cccc(C(=O)Nc2cccc(C(=O)N3CCOCC3)c2)c1	-	-	-	-	-	-
COc1cc(/C=C2/SC(=S)N(CCC(=O)Nc3ccccc3)C2=O)cc(OC)c1OC	?	?	21µM	-	?	-
O=C(NCc1cccc(C(F)(F)F)c1)C1C(=O)Nc2ccccc2C(=O)N1C1CCCC1 (configuration not stated)	-	?	.	.	.	-
O=C(CSCc1c(Cl)cccc1Cl)Nc1ccc2c(c1)OCO2	18µM	?	-	-[9.22 µM]	?	-
CCCN1CCN(CCCNC(=O)C(CC)n2nc(C)n3c(cc4occc43)c2=O)CC1 (configuration not stated)	-	-	-	?	-	-

Bioassay records as filed in PubChem BioAssay.
